Only some compounds are listed: those with a hit (about 3.1% of all), similar ones and a draw of the others.
PP1 counter – PP1-alpha phosphatase inhibitors, primary screen, counter-screen for PP5 inhibitor project, biochemical, fluorescence, OMFP substrate, single point. Serine/threonine-protein phosphatase PP1-alpha catalytic subunit (Homo sapiens), P62136. purified PP1alpha. inhibition, % at 6.7 µM. actives 0.9% (n = 320,000). AID 2235, 2010;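 active = inhibition above the mean inhibition of all tested compounds plus 3 SD, computed separately for each screening campaign, cut at about 15% in these data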
Target sequence (P62136 whole entry, looked up): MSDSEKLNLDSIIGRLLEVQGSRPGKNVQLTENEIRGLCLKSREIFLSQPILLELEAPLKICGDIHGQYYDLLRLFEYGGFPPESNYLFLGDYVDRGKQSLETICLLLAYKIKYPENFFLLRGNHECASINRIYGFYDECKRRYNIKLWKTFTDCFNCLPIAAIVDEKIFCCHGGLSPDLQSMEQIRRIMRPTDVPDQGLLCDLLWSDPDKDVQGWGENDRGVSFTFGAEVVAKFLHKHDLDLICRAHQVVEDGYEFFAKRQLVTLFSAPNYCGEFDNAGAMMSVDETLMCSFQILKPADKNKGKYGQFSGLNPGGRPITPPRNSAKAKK
CSC inhib – cancer stem cell viability inhibitors, primary screen, luminescence; cancer stem cell-like cells viability; inhibition, % at 7.5 µM; actives 1.1% (n = 300,000); AID 2717, 2010; in the data active = inhibition above about 75%; tested in HMLE shEcad cells
Beta cell apopt – inhibitors of cytokine-induced beta cell apoptosis, primary screen, luminescence | actives 0.8% (n = 300,000) | AID 435005, 2010 | INS-1E cytokine-induced death, ATP luminescence, 48 h; percent of positive-control rescue, neutral wells zero | protection from apoptosis, % (concentration not given with the values);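 active = Every replicate reaches about 75%, or at least half do and their mean reaches it too, limit read from the data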;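 note: higher means more ATP so stronger rescue from cytokine killing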
PP5 primary – PP5 phosphatase inhibitors, primary screen, biochemical, fluorescence; AID 1987, 2009; purified PP5c, OMFP substrate fluorescence; Serine/threonine-protein phosphatase 5 (Homo sapiens), P53041; actives 0.18% (n = 320,000); inhibition, % at 6.7 µM;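 active = inhibition above the campaign's mean inhibition across all tested compounds plus 3 SD, cut at about 9.5% in these data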
SKKanGAS inh – S. pyogenes SKKanGAS growth inhibitors in kanamycin, primary screen, streptokinase expression inhibitor project, SKKanGAS strain, BacTiter-Glo luminescence | inhibition, % at 7.5 µM | 6 h | actives 1.3% (n = 300,000);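 active = mean replicate score, as percent of positive control median, at least 50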;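 note: strain carries kanamycin resistance gene driven by streptokinase promoter and grows in 40 µg/ml kanamycin; loss of luminescence reflects streptokinase promoter inhibition or plain growth inhibition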
PP1 inh confirm – PP1 phosphatase inhibitors, confirmation, biochemical, fluorescence, OMFP substrate, triplicate; shares compounds with PP1 counter; purified PP1alpha; inhibition, % at 6.7 µM; actives 52% (n = 1,900); AID 2358, 2010;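 active = mean PP1 inhibition above a set limit taken from the earlier primary screen, cut at about 15% in these data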
PP5 counter – PP5 phosphatase inhibition by PP1 hits, confirmation, counter-screen for PP1 inhibitor project, biochemical, fluorescence, triplicate | shares compounds with PP1 counter | purified PP5c, OMFP fluorescence | inhibition, % at 6.7 µM | actives 4% (n = 1,900) | AID 2360, 2010;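 active = mean PP5 inhibition over triplicate wells above about 9.5% taken from the earlier PP1 screen, limit read from the data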
Each line names hits and unclear results; the compound was inactive in the other large screens (follow-up assays come after a bar, where shown).

Nc1nc(Cl)nc2c1ncn2[C@@H]1O[C@H](CO)[C@@H](O)[C@H]1O	none
Cc1ccc(NC(=O)Nc2nnc(CSCCOc3ccc(Cl)cc3)s2)cc1	none
CC(C)CCN1CCN(Cc2ccc(N3CCNC3=O)cc2)CC1CCO (stereo not given)	none
COc1ccc(/C(C)=N\Nc2nc(-c3ccccc3)cc(=O)[nH]2)cc1	none
CC1(C)Cc2c(sc3c2c(=N)n(Cc2ccco2)c(=O)n3CC(=O)Nc2cccc(Cl)c2)CO1	PP1 counter 20.2 | PP1 inh confirm inactive | PP5 counter inactive
Cc1ccc(C(=O)Oc2ccc(C(=O)COC(=O)C3CC(=O)N(Cc4ccco4)C3)cc2)cc1 (stereo not given)	PP1 counter 20 | PP1 inh confirm inactive | PP5 counter inactive
C#CCn1cc(/C=N/Nc2nc3ccccc3[nH]2)c2ccccc21	PP1 counter 22, CSC inhib 92 | PP1 inh confirm 24 | PP5 counter inactive
COc1cc(OC)cc(C(=O)N[C@H](C(=O)NCCc2ccc(S(N)(=O)=O)cc2)C(C)C)c1	none (no result: CSC inhib)
CCc1ccc(N2CC(C(=O)Nc3cc(C)on3)CC2=O)cc1 (stereo not given)	none
CC(C)C(C(=O)O)N1C(=O)/C(=C/C=C/c2ccco2)SC1=S (stereo not given)	PP1 counter 20 (no result: CSC inhib) | PP1 inh confirm inactive | PP5 counter inactive
Cc1ccc(NC(=O)Cn2nc(C(=O)Nc3ccc(C)cc3)ccc2=O)cc1	PP1 counter 21 | PP1 inh confirm 22 | PP5 counter inactive
N#C/C(=C(/O)Cc1ccccc1)P(=O)(c1ccccc1)c1ccccc1	none
O=C(Nc1ccccc1C(=O)O)c1cccc(S(=O)(=O)Nc2ccc(Br)cc2)c1	PP1 counter 18 | PP1 inh confirm inactive | PP5 counter inactive
Cc1ccccc1NC(=O)Cn1c(O)c(N=NC(=O)c2ccccc2O)c2ccccc21	PP1 counter 20 | PP1 inh confirm 24 | PP5 counter inactive
O=C(Nc1ccc(NC(=O)c2sc3ccccc3c2Cl)cc1Cl)c1ccco1	PP1 counter 20 | PP1 inh confirm 28 | PP5 counter inactive
Cc1nc2ccccc2c(=O)n1NC(=O)/C=C/c1ccccc1Cl	none
CCCCn1c(/C=N/Nc2nc3ccccc3[nH]2)nc2ccccc21	PP1 counter 21, Beta cell apopt 76, SKKanGAS inh 95 (no result: CSC inhib) | PP1 inh confirm inactive | PP5 counter inactive
Cc1c(NC2(C#N)CCCCC2)c(=O)n(-c2ccccc2)n1C	none
O=C(N/N=C/c1ccncc1)c1cccc(S(=O)(=O)Nc2ccc(Cl)cc2)c1	PP1 counter 21 | PP1 inh confirm inactive | PP5 counter inactive
CCc1cc(=O)oc2c(C)c(OCC(=O)NCCCn3ccnc3)ccc12	none
COC(=O)C1=C(C)N=C2SCCC(=O)N2C1c1ccc(C(=O)OC)cc1 (stereo not given)	none (no result: CSC inhib)
CCC(=O)Nc1nnc(-c2ccco2)o1	none
N#Cc1ccsc1NC(=O)C1CC(=O)N(Cc2ccccc2)C1 (stereo not given)	none
NC(=O)c1nc(-c2ccccc2)c(-c2ccccc2)[nH]c1=O	PP1 counter 20 | PP1 inh confirm 16 | PP5 counter inactive
Fc1ccccc1-c1ccc(/C=N/Nc2nc3ccccc3[nH]2)o1	PP1 counter 18 (no result: SKKanGAS inh) | PP1 inh confirm 18 | PP5 counter inactive
CN(C(=O)COC(=O)CCc1c[nH]c2ccccc12)C(c1ccccc1)c1ccccc1	none
CCc1ccc(CNC(=O)C2CCN(S(=O)(=O)N3CCC4(CC3)OCCO4)CC2)cc1	none
Cc1c(NS(=O)(=O)c2ccc3c(c2)c(=O)n(C)c(=O)n3C)c(=O)n(-c2ccccc2)n1C	PP1 counter 36.3 | PP1 inh confirm inactive | PP5 counter inactive

Compound activity: PubChem BioAssay, several laboratories
